These results are taken from PubChem BioAssay (EPA / NIEHS).

Results filed as inconclusive are left out. Active and inactive are the calls of the source. Rule for the calls: active = hit-call score of the fitted dose curve at least 0.9, where 1 is the maximum; inconclusive = response in the unintended direction; inactive = score below 0.9.

For experiment [1], the target named is human Peroxisome Proliferator-activated Receptor alpha (PPARa), PPARA (gene 5465) (UniProt Q07869). In words: ATG_PPARa_TRANS: Attagene TRANS-FACTORIAL HepG2 Assay for human Peroxisome Proliferator-activated Receptor alpha (PPARa) (AID 2283001).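 For AC50: potency for gain of reporter signal over DMSO so agonist or activator.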 The method in brief:
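Exposure: 24 h, transiently transfected HepG2 cells. Endpoint: GAL4-UAS reporter mRNA, RT-PCR with capillary electrophoresis fluorescence. Baseline: DMSO; increases fitted.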

The target in experiment [2] is Peroxisome proliferator-activated receptor gamma (Homo sapiens) (UniProt P37231). Briefly: ATG_PPARg_TRANS: Attagene TRANS-FACTORIAL HepG2 Assay for human Peroxisome Proliferator-activated Receptor-gamma (PPARg) (AID 2283007). Summed up:
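A TRANS-format multiplexed reporter assay measures activity of an exogenous chimeric NR-Gal4 protein in HepG2 cells. After 24 h of chemical exposure, reporter transcripts are amplified, fluorescently labelled and sized by capillary electrophoresis, with gain of signal scored against DMSO.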

Experiment [3] addresses Nuclear receptor subfamily 1 group I member 2 (Homo sapiens) (UniProt O75469). Briefly: ATG_PXR_TRANS: Attagene TRANS-FACTORIAL HepG2 Assay for human Pregnane X Receptor (PXR) (AID 2283008). The method in brief:
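Multiplexed TRANS reporter panel in HepG2; this component tracks PXR-Gal4-driven reporter mRNA after 24 h dosing, measured by RT-PCR with capillary electrophoresis fluorescence, fitted against DMSO.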

Experiment [4] has as its target human RAR-related Orphan Receptor beta (RORb), RORB (gene 6096) (UniProt Q92753). Briefly: ATG_RORb_TRANS: Attagene TRANS-FACTORIAL HepG2 Assay for human RAR-related Orphan Receptor beta (RORb) (AID 2283010). The method in brief:
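Multiplexed transcription-factor reporter assay: HepG2 cells transiently carrying NR-Gal4/GAL4-UAS constructs, 24 h treatment, mRNA quantified by RT-PCR plus capillary electrophoresis fluorescence; activity scored as induction over DMSO.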

For experiment [5], the target named is human Peroxisome Proliferator-activated Receptor delta (PPARd), PPARD (gene 5467) (UniProt Q03181). Briefly: ATG_PPARd_TRANS: Attagene TRANS-FACTORIAL HepG2 Assay for human Peroxisome Proliferator-activated Receptor delta (PPARd) (AID 2283002). The method in brief:
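Multiplexed trans-activation format: HepG2 liver cells expressing exogenous NR-Gal4 chimeras and GAL4-UAS reporters were exposed for 24 h. Reporter mRNA was detected by RT-PCR with capillary electrophoresis fluorescence; activity fitted as gain of signal relative to DMSO.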

In experiment [6] the target is human Retinoic Acid Receptor beta (RARb), RARB (gene 5915) (UniProt P10826). Briefly: ATG_RARb_TRANS: Attagene TRANS-FACTORIAL HepG2 Assay for human Retinoic Acid Receptor beta (AID 2283004). Summed up: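 Fluorescent capillary-electrophoresis detection of GAL4-UAS reporter mRNA defines the endpoint, with induction over DMSO-treated wells scored as activity. Transiently transfected human hepatoma HepG2 cells expressing exogenous NR–Gal4 proteins are exposed to test chemicals for 24 h.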
Sequence of human Retinoic Acid Receptor beta (RARb), RARB (gene 5915) (P10826 whole entry, looked up, the tested form may be a part): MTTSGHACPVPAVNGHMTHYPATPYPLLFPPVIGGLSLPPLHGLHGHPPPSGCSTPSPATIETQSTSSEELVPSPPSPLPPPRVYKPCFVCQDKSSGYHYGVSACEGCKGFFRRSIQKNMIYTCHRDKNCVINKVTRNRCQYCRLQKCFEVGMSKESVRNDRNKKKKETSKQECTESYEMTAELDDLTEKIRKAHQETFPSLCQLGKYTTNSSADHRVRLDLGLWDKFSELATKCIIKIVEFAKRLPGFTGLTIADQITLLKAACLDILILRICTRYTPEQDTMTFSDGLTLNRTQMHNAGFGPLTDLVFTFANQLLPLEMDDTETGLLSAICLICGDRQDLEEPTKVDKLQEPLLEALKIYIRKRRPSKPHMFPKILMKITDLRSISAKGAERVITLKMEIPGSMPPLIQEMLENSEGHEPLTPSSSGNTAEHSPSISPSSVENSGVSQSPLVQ

Sequence of human RAR-related Orphan Receptor beta (RORb), RORB (gene 6096) (Q92753 whole entry, looked up, the tested form may be a part): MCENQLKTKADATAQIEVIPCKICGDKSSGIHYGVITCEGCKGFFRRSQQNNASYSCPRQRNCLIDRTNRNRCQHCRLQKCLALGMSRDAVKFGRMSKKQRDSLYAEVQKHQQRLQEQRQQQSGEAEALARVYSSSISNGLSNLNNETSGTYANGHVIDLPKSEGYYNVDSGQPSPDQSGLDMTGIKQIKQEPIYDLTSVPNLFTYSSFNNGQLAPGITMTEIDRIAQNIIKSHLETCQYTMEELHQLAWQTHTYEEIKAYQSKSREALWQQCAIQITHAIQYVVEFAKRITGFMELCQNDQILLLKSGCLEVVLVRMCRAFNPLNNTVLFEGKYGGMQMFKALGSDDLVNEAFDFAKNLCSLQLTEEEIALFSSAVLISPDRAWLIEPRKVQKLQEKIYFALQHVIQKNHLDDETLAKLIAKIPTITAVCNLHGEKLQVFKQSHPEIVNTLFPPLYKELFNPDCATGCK
Sequence of Nuclear receptor subfamily 1 group I member 2 (Homo sapiens) (O75469 whole entry, looked up, the tested form may be a part): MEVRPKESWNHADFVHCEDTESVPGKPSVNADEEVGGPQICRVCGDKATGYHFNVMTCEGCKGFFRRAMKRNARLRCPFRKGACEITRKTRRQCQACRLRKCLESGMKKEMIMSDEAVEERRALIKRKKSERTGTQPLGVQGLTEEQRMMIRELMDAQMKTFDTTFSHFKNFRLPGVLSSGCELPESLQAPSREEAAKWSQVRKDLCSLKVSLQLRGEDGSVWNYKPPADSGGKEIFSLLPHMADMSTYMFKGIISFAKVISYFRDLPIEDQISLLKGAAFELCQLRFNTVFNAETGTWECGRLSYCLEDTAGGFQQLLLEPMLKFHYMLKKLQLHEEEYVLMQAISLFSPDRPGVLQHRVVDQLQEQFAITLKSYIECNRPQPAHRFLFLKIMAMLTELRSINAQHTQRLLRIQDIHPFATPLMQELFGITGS
Sequence of Peroxisome proliferator-activated receptor gamma (Homo sapiens) (P37231 whole entry, looked up, the tested form may be a part): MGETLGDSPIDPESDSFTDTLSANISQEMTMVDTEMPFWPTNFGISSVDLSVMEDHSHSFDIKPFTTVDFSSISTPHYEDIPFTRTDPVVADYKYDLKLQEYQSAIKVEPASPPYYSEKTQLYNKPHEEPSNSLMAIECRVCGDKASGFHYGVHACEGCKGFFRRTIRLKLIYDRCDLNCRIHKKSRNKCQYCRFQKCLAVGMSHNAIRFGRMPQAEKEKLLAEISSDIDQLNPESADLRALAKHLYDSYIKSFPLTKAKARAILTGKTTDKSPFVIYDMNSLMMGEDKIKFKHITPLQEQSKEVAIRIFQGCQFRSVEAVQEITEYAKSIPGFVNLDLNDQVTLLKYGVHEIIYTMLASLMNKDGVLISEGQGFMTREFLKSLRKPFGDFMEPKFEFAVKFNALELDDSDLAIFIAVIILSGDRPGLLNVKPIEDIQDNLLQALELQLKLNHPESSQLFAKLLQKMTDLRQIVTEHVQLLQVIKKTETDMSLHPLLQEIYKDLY
Sequence of human Peroxisome Proliferator-activated Receptor delta (PPARd), PPARD (gene 5467) (Q03181 whole entry, looked up, the tested form may be a part): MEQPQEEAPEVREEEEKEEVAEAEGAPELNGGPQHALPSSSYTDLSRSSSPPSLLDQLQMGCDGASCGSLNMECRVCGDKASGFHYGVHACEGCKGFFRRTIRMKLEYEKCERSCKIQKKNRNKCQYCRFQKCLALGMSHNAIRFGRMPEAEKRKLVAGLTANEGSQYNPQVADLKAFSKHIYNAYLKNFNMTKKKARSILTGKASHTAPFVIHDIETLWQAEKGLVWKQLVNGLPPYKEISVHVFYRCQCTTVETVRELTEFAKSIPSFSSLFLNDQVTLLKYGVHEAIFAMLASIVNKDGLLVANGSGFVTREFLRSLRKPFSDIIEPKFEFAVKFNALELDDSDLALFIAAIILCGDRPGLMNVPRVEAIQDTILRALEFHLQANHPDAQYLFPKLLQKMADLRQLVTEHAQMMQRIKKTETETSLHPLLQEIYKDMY
Sequence of human Peroxisome Proliferator-activated Receptor alpha (PPARa), PPARA (gene 5465) (Q07869 whole entry, looked up, the tested form may be a part): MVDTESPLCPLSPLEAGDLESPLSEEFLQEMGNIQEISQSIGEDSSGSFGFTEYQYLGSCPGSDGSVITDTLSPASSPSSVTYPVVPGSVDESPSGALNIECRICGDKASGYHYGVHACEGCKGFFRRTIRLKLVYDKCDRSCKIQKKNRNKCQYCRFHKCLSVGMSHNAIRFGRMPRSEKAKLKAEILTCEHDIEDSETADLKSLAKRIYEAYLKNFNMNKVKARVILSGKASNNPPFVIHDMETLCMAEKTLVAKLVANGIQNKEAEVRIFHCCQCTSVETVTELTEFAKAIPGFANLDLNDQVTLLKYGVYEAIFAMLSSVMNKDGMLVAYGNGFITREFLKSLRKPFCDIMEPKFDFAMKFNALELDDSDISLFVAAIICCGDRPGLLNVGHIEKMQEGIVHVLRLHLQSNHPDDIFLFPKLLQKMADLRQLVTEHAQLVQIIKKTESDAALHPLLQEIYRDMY

Consider `COc1ccc(C(C)=O)cc1`, for which the outcome in experiment [1], in experiment [2], in experiment [3] and in experiment [4] was inactive.

Regarding `OC[C@H]1O[C@@H](O[C@H]2[C@H](O)[C@@H](O)[C@H](O)O[C@@H]2CO)[C@H](O)[C@@H](O)[C@H]1O`, the compound was classed as inactive in experiment [5], in experiment [6], in experiment [2], in experiment [3] and in experiment [4].

Turning to `[Na+]`, in experiment [5], the outcome was inactive.

For the compound `CNC(=C[N+](=O)[O-])NCCSCc1ccc(CN(C)C)o1`, the outcome in experiment [5], in experiment [6], in experiment [2], in experiment [3] and in experiment [4] was inactive.

As to `CCCCCC1CCC(=O)O1` (stereo not given), the result in experiment [1] and in experiment [3] was inactive.

Turning to `O=S(=O)(O)c1cc(S(=O)(=O)O)c2c(N=Nc3ccccc3)c(O)ccc2c1`, the compound was classed as inactive in experiment [1], in experiment [3] and in experiment [4].

For `CCc1cccc(O)c1`, the outcome in experiment [1], in experiment [2], in experiment [3] and in experiment [4] was inactive.

As to `N#CCCNCCC#N`, the outcome in experiment [1], in experiment [2], in experiment [3] and in experiment [4] was inactive.

Consider `Cc1ccccc1S`, for which the compound was called inactive in experiment [1] and in experiment [3]. The AC50 – broadly, the concentration at which the activity in the assay is half-maximal – in experiment [2] was 41.6 µM (active).

Regarding `CC(CCO)CC(C)(C)C` (stereo not given), the outcome in experiment [1], in experiment [2] and in experiment [4] was inactive.

For `CC1=CCC(C(C)(C)O)CC1` (stereo not given), the compound was classed as inactive in experiment [1], in experiment [3] and in experiment [4].

For the compound `CC(=O)CC(=O)N(C)C`, the call in experiment [1], in experiment [3] and in experiment [4] was inactive.

Consider `C=CCCCCCCCCC(=O)OCC`, for which the outcome in experiment [1] and in experiment [3] was inactive. The AC50 in experiment [2] is 55.9 µM (active).

In the case of `CCC(C)COC(=O)CC(C)C` (stereo not given), the outcome in experiment [1], in experiment [2], in experiment [3] and in experiment [4] was inactive.

Turning to `N=C1N=C(N)c2ccccc21`, the AC50 in experiment [1] was 173 µM (active). In addition, the compound was called inactive in experiment [2] and in experiment [4].

On to `CCCC[N+](C)(CCCC)CCCC`, for which the outcome in experiment [1] and in experiment [4] was inactive.

For the compound `O=[N+]([O-])c1cc(N(CCO)CCO)ccc1NCCO`, in experiment [5], the compound was classed as inactive.

With `CC(O)COCC(C)O` (stereo not given), the result in experiment [1] and in experiment [3] was inactive.

Consider `CN1CCc2cccc3c2[C@H]1Cc1ccc(O)c(O)c1-3`, for which the compound was called inactive in experiment [5], in experiment [6] and in experiment [3]. Further, the half-maximal activity concentration (AC50) in experiment [2] was 12 µM (active).

For `COC(=O)c1cccc(C(=O)OC)c1`, the result in experiment [1], in experiment [2], in experiment [3] and in experiment [4] was inactive.

On to `O=c1cc(-c2ccc(O)cc2)oc2cc(O)cc(O)c12`, for which the call in experiment [5] was inactive. In addition, in experiment [2], the AC50 was 18.2 µM (active).

On to `CCCCCCCOC(C)=O`, for which the compound was classed as inactive in experiment [5], in experiment [2] and in experiment [3].

As to `CC(=O)OC/C=C(C)/C=C/C=C(C)/C=C/C1=C(C)CCCC1(C)C`, the compound was called inactive in experiment [5]. Also, the results for the AC50 in experiment [2] and in experiment [3] were 27.3 µM (active) and 0.418 µM (active), respectively.

On to `CCCCCCCC(=O)N(C)C`, for which the compound was classed as inactive in experiment [5], in experiment [2] and in experiment [3].

Consider `C1CCCNCC1`, for which the compound was called inactive in experiment [5] and in experiment [2].

As for `CCCCCCOC(C)=O`, the compound was called inactive in experiment [5] and in experiment [2].

With `C[N+](C)(C)CCO`, the outcome in experiment [5], in experiment [2] and in experiment [3] was inactive.

In the case of `O=C1Cc2ccccc2C1`, the compound was classed as inactive in experiment [5] and in experiment [2]. In experiment [3], the AC50 is 27.9 µM (active).

As to `COc1ccc2[nH]cc(CCNC(C)=O)c2c1`, the compound was called inactive in experiment [5], in experiment [2] and in experiment [3].

`NC(=O)c1cccnc1`: the result in experiment [5] and in experiment [2] was inactive.

For `CC(=O)CC(C)(C)C1CCCCC1`, the outcome in experiment [5], in experiment [6] and in experiment [3] was inactive.

Consider `CC(C)=CC(=O)O`, for which the compound was classed as inactive in experiment [5], in experiment [2] and in experiment [3].

As to `Brc1cc(Br)cc(Br)c1`, the outcome in experiment [5] and in experiment [2] was inactive.

For `NC(=O)NC(N)=O`, the outcome in experiment [5], in experiment [6] and in experiment [3] was inactive.

As for `CCOC(=O)CC(C)C`, the call in experiment [5], in experiment [2] and in experiment [3] was inactive.

`CCCCOCCOC(=O)c1ccccc1C(=O)OCCOCCCC`: the compound was classed as inactive in experiment [5]. Besides, the AC50 was 27.5 µM (active) in experiment [2] and 7.61 µM (active) in experiment [3].

`CCC(C)(C)c1cc(O)c(C(C)(C)CC)cc1O`: the outcome in experiment [5] and in experiment [2] was inactive.

As to `ClCCOCCOCCCl`, the compound was classed as inactive in experiment [5], in experiment [6], in experiment [2] and in experiment [4].

For the compound `CCCCCCCCOC(C)=O`, the compound was classed as inactive in experiment [5] and in experiment [2].

Turning to `CC/C=C\C#N`, the compound was called inactive in experiment [5], in experiment [2] and in experiment [3].

Take `Cc1cccc(C)c1`: the call in experiment [5] and in experiment [2] was inactive.

Consider `CC12CCC(C1)C(C)(C)C2O` (stereo not given), for which the compound was called inactive in experiment [5], in experiment [6] and in experiment [3].

`CCC(C)(C)C1CCC(OC)CC1` (stereo not given): the compound was called inactive in experiment [5] and in experiment [2]. In experiment [3], the half-maximal activity concentration (AC50) is 8.16 µM (active).

In the case of `Cc1cc(N)n(-c2ccccc2)n1`, the outcome in experiment [5], in experiment [2], in experiment [3] and in experiment [4] was inactive.

`CC(C)COC(=O)c1ccccc1O`: the compound was called inactive in experiment [5], in experiment [2] and in experiment [3].

As for `[Cu+]`, the result in experiment [5], in experiment [6], in experiment [2] and in experiment [4] was inactive.

Consider `CC1(C)CC(=O)CC(C)(C)N1`, for which the compound was called inactive in experiment [5], in experiment [2] and in experiment [3].

For `CCCCCC(=O)O[C@]1(C(C)=O)CC[C@H]2[C@@H]3CCC4=CC(=O)CC[C@]4(C)[C@H]3CC[C@@]21C`, in experiment [5], the result was inactive. For the same compound, the AC50 in experiment [2] is 3.22 µM (active).

On to `CN(C)c1ccc(C=O)cc1`, for which the result in experiment [5], in experiment [2] and in experiment [3] was inactive.

Regarding `CCCc1ccc(O)cc1`, the outcome in experiment [5], in experiment [2] and in experiment [3] was inactive.

Consider `CC(C)(C)c1ccc(S)cc1`, for which the compound was classed as inactive in experiment [5], in experiment [2] and in experiment [3].

For `CCCCCCCCCCOC(=O)c1ccccc1C(=O)OCCCCCCCC`, the call in experiment [5], in experiment [2] and in experiment [3] was inactive.

Turning to `N#CCCCC(C#N)CCC#N` (stereo not given), the compound was called inactive in experiment [5], in experiment [6] and in experiment [3].

For the compound `CC(C)(O)CCc1ccccc1`, the outcome in experiment [5], in experiment [2], in experiment [3] and in experiment [4] was inactive.
